Measurements taken from the supplement of paper PMC3334620.
In all, about 33,000 sequences were measured (“E-score (-0.5 to 0.5)”: median about -0.04, highest 2% from about 0.36 on). The entries come from a sample that favours the highest values as a whole.

The sequences below were run against T1, Hmlalpha2 (UniProt P0CY09) (assay: PBM E-score (8-mer binding enrichment) (E-score (-0.5 to 0.5)); higher = stronger / more preferred TF binding). Settings: protein concentration: 200 nM; construct: GST-full length.
T1 sequence: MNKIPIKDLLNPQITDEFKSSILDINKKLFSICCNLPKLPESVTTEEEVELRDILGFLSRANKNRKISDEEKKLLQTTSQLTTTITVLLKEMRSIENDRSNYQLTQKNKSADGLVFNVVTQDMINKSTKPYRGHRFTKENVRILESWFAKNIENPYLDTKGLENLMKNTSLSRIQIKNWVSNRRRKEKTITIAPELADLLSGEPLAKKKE
Procedure: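 Universal 'all 10-mer' protein binding microarrays (Agilent AMADID 015681) probed with GST-tagged S. cerevisiae TFs (full-length or DBD) made by in vitro transcription/translation (PURExpress), about 100-200 nM. Bound TF was detected with fluorescent anti-GST. Each ungapped 8-mer (which stands for itself and its reverse complement) is scored by the PBM enrichment score (E-score), a modified Wilcoxon-Mann-Whitney statistic from -0.5 to +0.5, computed with the Universal PBM Analysis Suite. Scale: above 0.35 generally sequence-specific binding.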
For TATTACAA, the “PBM E-score” value was 0.416. AAATCCGC was tested, and the “PBM E-score” value was -0.125. In the case of CCATGTCA, the “PBM E-score” value is reported as 0.333. In the case of ACTGCTCG, the “PBM E-score” value is reported as -0.0631. In the case of GACTTACA, the “PBM E-score” value is reported as 0.274. ACACATAT was tested, and the “PBM E-score” value was 0.317. For GCTTGTAC, the “PBM E-score” value was 0.243. In the case of ATGGGTTG, the “PBM E-score” value is reported as 0.0606. For ATACGCCA, the “PBM E-score” value was -0.109. For CCTTGGGC, the “PBM E-score” value was -0.362. AATACGTG was tested, and the “PBM E-score” value was 0.383. In the case of ATGACGCC, the “PBM E-score” value is reported as -0.105. GTGGGCGA was tested, and the “PBM E-score” value was -0.04. In the case of ACACACGC, the “PBM E-score” value is reported as 0.288. For ACCCCTAT, the “PBM E-score” value was -0.208. In the case of CGGAGGGC, the “PBM E-score” value is reported as -0.293. For GCACATGA, the “PBM E-score” value was 0.0937. With GCACGCAC the “PBM E-score” value was -0.213. For GGTATGTA, the “PBM E-score” value was 0.4. AAATCTCA was tested, and the “PBM E-score” value was -0.0212. With ACGAGGGA the “PBM E-score” value was -0.0452. With GAGTGTAC the “PBM E-score” value was 0.0265. For GCCATGCA, the “PBM E-score” value was 0.0965. With CACGTTGG the “PBM E-score” value was 0.109. CGATCTCA was tested, and the “PBM E-score” value was -0.0804. For TGGTGACA, the “PBM E-score” value was 0.087. With TAACAAGA the “PBM E-score” value was 0.377. In the case of ACTTTGGA, the “PBM E-score” value is reported as 0.136. For ATGTAAAA, the “PBM E-score” value was 0.474. For GTGTCAAC, the “PBM E-score” value was 0.305. In the case of GTTACGCA, the “PBM E-score” value is reported as 0.277. With AATTACAC the “PBM E-score” value was 0.467. With AGTTTACC the “PBM E-score” value was 0.075. CCCATGTA was tested, and the “PBM E-score” value was 0.447. With AGACACAT the “PBM E-score” value was 0.128. In the case of CCCCGTCC, the “PBM E-score” value is reported as -0.382. GGACTAGA was tested, and the “PBM E-score” value was -0.227. For GAGACGGA, the “PBM E-score” value was -0.095. For ACACGCAA, the “PBM E-score” value was 0.35. For CTTAAAAC, the “PBM E-score” value was 0.201. With ACACACAA the “PBM E-score” value was 0.313. With GGATGACC the “PBM E-score” value was -0.218. CGACATAG was tested, and the “PBM E-score” value was 0.139. CTCTGCCC was tested, and the “PBM E-score” value was -0.109. With GGCGGTGA the “PBM E-score” value was -0.163. In the case of GATGTATA, the “PBM E-score” value is reported as 0.237. For GGGTAATA, the “PBM E-score” value was 0.193. With GTACAGAC the “PBM E-score” value was 0.17. For GATATGTA, the “PBM E-score” value was 0.345. With TAATGTAA the “PBM E-score” value was 0.431. In the case of TGTAAAAA, the “PBM E-score” value is reported as 0.444. For ACACCCAG, the “PBM E-score” value was 0.0143. With AGGATATG the “PBM E-score” value was -0.0728. For ATGAGGAG, the “PBM E-score” value was -0.187. For CTCAGAAG, the “PBM E-score” value was -0.215. With ACATGAGT the “PBM E-score” value was 0.364. In the case of CATATGTA, the “PBM E-score” value is reported as 0.356. In the case of AACATCTT, the “PBM E-score” value is reported as -0.0095. CGTCCCCA was tested, and the “PBM E-score” value was -0.224. ATGGGACG was tested, and the “PBM E-score” value was -0.19. In the case of GATAAACA, the “PBM E-score” value is reported as 0.212. In the case of ATCTACAC, the “PBM E-score” value is reported as 0.45. In the case of CACACATA, the “PBM E-score” value is reported as 0.214. For CCATTACC, the “PBM E-score” value was -0.0103. In the case of CGAGAAAG, the “PBM E-score” value is reported as -0.0529. For GGCAGTTA, the “PBM E-score” value was 0.0486. For GACACATA, the “PBM E-score” value was 0.26. With CACCGACG the “PBM E-score” value was 0.00164. For CATGCGCC, the “PBM E-score” value was -0.0099. For ACTGTGTC, the “PBM E-score” value was 0.174. For GGGGAGTA, the “PBM E-score” value was -0.225. For ATGGCAAA, the “PBM E-score” value was -0.00556. With AGGCATTC the “PBM E-score” value was -0.265. For GGATTACA, the “PBM E-score” value was 0.444. AGCACGAT was tested, and the “PBM E-score” value was 0.147. For ACATGATA, the “PBM E-score” value was 0.435. TTTCAAAA was tested, and the “PBM E-score” value was 0.17. In the case of AATGTTAG, the “PBM E-score” value is reported as 0.185. For ACTCCTCC, the “PBM E-score” value was -0.17. For AATACGCT, the “PBM E-score” value was 0.234. AAAAACAT was tested, and the “PBM E-score” value was 0.297. For GCCAAACA, the “PBM E-score” value was -0.107. With ATTCCTGA the “PBM E-score” value was -0.0807. In the case of ATATAATA, the “PBM E-score” value is reported as 0.199. For CTCGCGTA, the “PBM E-score” value was 0.22. For GACGTAAA, the “PBM E-score” value was 0.28.
